The campaign covered roughly 5,500 compounds. About 2,000 (36%) were called active. Not shown: some 18% with an inconclusive outcome. Cut-off read from the data, not from the text of the source: active = normalized growth mostly below about 0.91 (no sharp cut-off); inconclusive = no clear call, values can overlap the other calls; inactive = mostly above about 0.92. The list shows a part of the results.
Assay: chemical genetic growth profiling, strain panel (AID 1159580);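 note: tested at 20 µM; growth read once vehicle control cultures reached saturation at 30 °C; 1 = growth at the plate median or of vehicle wells; lower values mean less growth of the strain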
Conditions: S. cerevisiae deletion strains, growth OD

Measured: normalized growth

O=c1c2cc(O)c(O)cc2oc2cc(O)c(C3O[C@H](CO)[C@H](O)[C@@H](O)[C@H]3O)c(O)c12 (stereo not given in full)
active: locus YGL240W, strain doc1, stronger effect = lower value 1.14 [resistant] | locus YMR205C, strain PFK2, stronger effect = lower value 1.13 [resistant]
inactive: locus YAL021C, strain ccr4, stronger effect = lower value 1.01 | locus YAL026C, strain drs2, stronger effect = lower value 1.02 | locus YAL030W, strain snc1, stronger effect = lower value 1.02 | locus YBL061C, strain skt5, stronger effect = lower value 1.03 | locus YBR009C, strain hhf1, stronger effect = lower value 1.08 | locus YBR023C, strain chs3, stronger effect = lower value 1.02 | locus YBR171W, strain sec66, stronger effect = lower value 1.02 | locus YBR231C, strain swc5, stronger effect = lower value 1.03 | locus YBR279W, strain paf1, stronger effect = lower value 1.01 | locus YCL011C, strain gbp2, stronger effect = lower value 1.04 | locus YCL016C, strain dcc1, stronger effect = lower value 1.02 | locus YCL061C, strain MRC1, stronger effect = lower value 1.02 | locus YCL069W, strain vba3, stronger effect = lower value 1.02 | locus YCR088W, strain abp1, stronger effect = lower value 1.03 | locus YDL005C, strain med2, stronger effect = lower value 1.04 | locus YDL040C, strain nat1, stronger effect = lower value 1.02 | locus YDR001C, strain nth1, stronger effect = lower value 1.02 | locus YDR069C, strain doa4, stronger effect = lower value 1.03 | locus YDR137W, strain rgp1, stronger effect = lower value 1.04 | locus YDR159W, strain sac3, stronger effect = lower value 1.11 | locus YDR195W, strain ref2 1.12 | locus YDR297W, strain sur2, stronger effect = lower value 1.04 | locus YDR334W, strain swr1, stronger effect = lower value 1.01 | locus YDR335W, strain msn5, stronger effect = lower value 1.01 | locus YDR392W, strain spt3, stronger effect = lower value 1.07 | locus YEL003W, strain gim4, stronger effect = lower value 1.02 | locus YEL037C, strain rad23, stronger effect = lower value 1.02 | locus YEL061C, strain CIN8 (second series), stronger effect = lower value 1.02 | locus YER015W, strain faa2, stronger effect = lower value 1 | locus YER016W, strain bim1, stronger effect = lower value 1.04 | locus YER111C, strain swi4, stronger effect = lower value 1.03 | locus YER155C, strain BEM2 (second series), stronger effect = lower value 1.12 | locus YFR010W, strain ubp6, stronger effect = lower value 1.02 | locus YGL167C, strain pmr1, stronger effect = lower value 1.03 | locus YGL173C, strain kem1, stronger effect = lower value 1.03 | locus YGL227W, strain vid30, stronger effect = lower value 1.04 | locus YGL253W, strain hxk2, stronger effect = lower value 0.986 | locus YHR013C, strain ard1, stronger effect = lower value 1 | locus YHR027C, strain rpn1, stronger effect = lower value 1.01 | locus YHR030C, strain SLT2, stronger effect = lower value 0.973 | locus YHR079C, strain IRE1, stronger effect = lower value 0.982 | locus YHR142W, strain chs7, stronger effect = lower value 0.945 | locus YJL092W, strain hpr5, stronger effect = lower value 1.03 | locus YJL095W, strain BCK1 (second series), stronger effect = lower value 1.02 | locus YJL095W, strain BCK1, stronger effect = lower value 1.03 | locus YJL115W, strain asf1, stronger effect = lower value 1.01 | locus YJL129C, strain trk1, stronger effect = lower value 0.999 | locus YJL154C, strain vps35, stronger effect = lower value 1.02 | locus YJL164C, strain tpk1, stronger effect = lower value 0.98 | locus YJL166W, strain qcr8, stronger effect = lower value 0.993 | locus YJL187C, strain SWE1, stronger effect = lower value 1.02 | locus YJR066W, strain TOR1, stronger effect = lower value 0.937 | locus YKL160W, strain elf1, stronger effect = lower value 0.988 | locus YKR026C, strain gcn3, stronger effect = lower value 1.02 | locus YKR091W, strain srl3, stronger effect = lower value 1.03 | locus YLL001W, strain dnm1, stronger effect = lower value 1.04 | locus YLL026W, stronger effect = lower value 1.02 | locus YLL041C, strain sdh2, stronger effect = lower value 1.01 | locus YLR027C, strain aat2, stronger effect = lower value 1.01 | locus YLR113W, strain HOG1, stronger effect = lower value 1.1 | locus YLR221C, strain rsa3, stronger effect = lower value 0.985 | locus YLR258W, strain gsy2, stronger effect = lower value 1.06 | locus YLR262C, strain YPT6 (second series), stronger effect = lower value 1.02 | locus YLR320W, strain mms22, stronger effect = lower value 1.07 | locus YLR342W, strain FKS1, stronger effect = lower value 1.03 | locus YLR357W, strain rsc2, stronger effect = lower value 1.01 | locus YLR370C, strain arc18, stronger effect = lower value 1.01 | locus YLR384C, strain iki3, stronger effect = lower value 1.01 | locus YML120C, strain ndi1, stronger effect = lower value 1 | locus YMR058W, strain fet3, stronger effect = lower value 1.01 | locus YMR125W, strain sto1, stronger effect = lower value 1.07 | locus YMR129W, stronger effect = lower value 1.02 | locus YMR231W, strain pep5, stronger effect = lower value 1.02 | locus YNL071W, strain lat1, stronger effect = lower value 1.02 | locus YNL183C, strain NPR1, stronger effect = lower value 0.98 | locus YNL209W, strain ssb2, stronger effect = lower value 0.986 | locus YNL248C, strain rpa49, stronger effect = lower value 0.992 | locus YNL322C, strain KRE1 (second series), stronger effect = lower value 1.02 | locus YNR049C, strain mso1, stronger effect = lower value 1.03 | locus YOR001W, strain rrp6, stronger effect = lower value 0.981 | locus YOR070C, strain gyp1, stronger effect = lower value 0.999 | locus YOR080W, strain dia2, stronger effect = lower value 1.03 | locus YOR083W, strain WHI5, stronger effect = lower value 0.968 | locus YOR106W, strain vam3, stronger effect = lower value 0.887 | locus YOR231W, strain MKK1, stronger effect = lower value 0.988 | locus YOR265W, strain rbl2, stronger effect = lower value 1.01 | locus YOR270C, strain vph1, stronger effect = lower value 0.938 | locus YOR290C, strain snf2, stronger effect = lower value 0.995 | locus YPL051W, strain arl3, stronger effect = lower value 0.961 | locus YPL078C, strain atp4, stronger effect = lower value 0.969 | locus YPL106C, strain sse1, stronger effect = lower value 1.05 | locus YPL240C, strain hsp82, stronger effect = lower value 0.997 | locus YPL256C, strain CLN2, stronger effect = lower value 1

Reference: PubChem BioAssay AID1159580 (chemical genetic matrix, 2015)
